Test [1] is described as follows: inhibitors of TNFa-induced NFkB p65 translocation, primary screen, imaging, HUVEC, MLSMR starter and 10KST1 sets (AID 438;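 active means inhibition above 20% together with a positive visual image hit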;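 further: compound added about 3h40 before a 20 min TNFalpha stimulation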;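 on inhibition: signal is the nuclear over cytoplasmic p65 intensity ratio per well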). To be noted: HUVEC TNFa-induced p65 nuclear translocation; cell count: measured here: nuclei count (cytotoxicity indicator), at 2.08 µM; inhibition: at 2 µM, stronger effect = higher value, 0% TNFa-plus-vehicle, 100% no-TNFa wells.
The nature of test [2]: reduction of polyQ htt aggregates in cells – imaging, exon1htt(103Q)mCFP cells, high-content imaging, primary screen (AID 483;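 active means visual image review flags a hit and inhibition of aggregation exceeds 20%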;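 further: compound exposure lasted 3 days before fixation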;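 on nuclei count: percent of the per-plate median nuclei count of sample wells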). To be noted: exon1htt(103Q)mCFP cell line, aggregate imaging, at 2 µM; inhibition of aggregation: stronger effect = higher value; nuclei count: measured here: cell count, toxicity.
Test [3] can be described thus: endothelial E-selectin expression blockers – imaging, HUVEC, immunofluorescence, MLSMR starter and 10KST1 sets, primary screen (AID 487;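 active means visually confirmed hit in the image check and inhibition above 20%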;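 on inhibition: signal is fraction of cell area covered by stained E-selectin grains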;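 on nuclei count: 100% = median nuclei count of all wells on the same plate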). Conditions: HUVEC TNFalpha-induced E-selectin immunofluorescence imaging, at 2 µM; inhibition: stronger effect = higher value; nuclei count: measured here: cell number, toxicity.
For test [4], the target named is Voltage-gated potassium channel subunit beta-2 (Rattus norvegicus) (UniProt P62483). In words: inhibitors of rat Kvbeta2 reductase activity – biochemical, NADPH fluorescence, primary screen (AID 622;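 active means fluorescence slope higher than the sample average by over 3 SD, cut at about -0.22 in these data, passing the limit was not always enough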;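 further: slope of raw intensity against log time taken from 70 to 1610 s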). Conditions: recombinant KvBeta, 4-cyanobenzaldehyde reduction, at 10 µM, stronger effect = higher value.
Chain of Voltage-gated potassium channel subunit beta-2 (Rattus norvegicus) (P62483 whole entry, looked up): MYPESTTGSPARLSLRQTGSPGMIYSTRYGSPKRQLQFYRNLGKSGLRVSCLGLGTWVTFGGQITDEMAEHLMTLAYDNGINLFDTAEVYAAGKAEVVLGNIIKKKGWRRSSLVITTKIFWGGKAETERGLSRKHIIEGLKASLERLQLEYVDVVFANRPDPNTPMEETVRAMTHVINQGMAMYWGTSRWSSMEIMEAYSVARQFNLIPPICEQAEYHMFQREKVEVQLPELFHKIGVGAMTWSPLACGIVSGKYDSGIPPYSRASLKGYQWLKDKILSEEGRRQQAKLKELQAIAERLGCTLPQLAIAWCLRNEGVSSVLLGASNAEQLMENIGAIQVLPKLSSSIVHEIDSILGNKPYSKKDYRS
Test [5] has the same target. In words: enhancers of rat Kvbeta2 NADPH turnover – biochemical, NADPH fluorescence, primary screen (AID 623).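 Further: fluorescence intensity change per second fitted from 20 to 320 s.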 To be noted: Recombinant KvBeta, NADPH fluorescence decrease slope, 10 min; at 10 µM; stronger effect = lower value.
Test [6] deals with Alpha-2C adrenergic receptor (Homo sapiens) (UniProt P18825). In words: compounds altering alpha2C-coupled GIRK flux – cell-based, HEK293 alpha2C/GIRK1/2, thallium flux, primary screen (AID 624;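 active means fluorescence slope after compound addition differing from the mean of all screened samples at 99.7% confidence, in either direction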;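 further: slope of fluorescence ratio to pre-addition baseline per second over 15 to 24 s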). Conditions: thallium flux BTC fluorescence, at 10 µM, actives lie on both sides.
Chain of Alpha-2C adrenergic receptor (Homo sapiens) (P18825 whole entry, looked up): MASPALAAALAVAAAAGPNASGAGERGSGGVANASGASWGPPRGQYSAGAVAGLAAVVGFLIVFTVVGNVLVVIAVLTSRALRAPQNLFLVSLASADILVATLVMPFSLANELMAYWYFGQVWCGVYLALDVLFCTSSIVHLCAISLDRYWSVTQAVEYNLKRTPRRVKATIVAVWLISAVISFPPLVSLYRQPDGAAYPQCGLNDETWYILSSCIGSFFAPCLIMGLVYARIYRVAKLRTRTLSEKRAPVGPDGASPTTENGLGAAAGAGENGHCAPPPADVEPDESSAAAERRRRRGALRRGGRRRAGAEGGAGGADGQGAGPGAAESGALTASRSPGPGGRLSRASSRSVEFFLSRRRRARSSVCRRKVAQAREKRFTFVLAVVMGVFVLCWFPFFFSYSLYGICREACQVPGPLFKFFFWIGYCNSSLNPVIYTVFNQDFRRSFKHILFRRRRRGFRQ
A short description of test [7]: blockers of RIG-like receptor reporter activation – cell-based, Sendai virus stimulus, luciferase, 10K MLSCN set, TLR/RLR signaling modifier project, primary screen (AID 602276;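 active means inhibition at or above 50% at 10 µM; inactive means inhibition below 50%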;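 further: firefly luciferase from ISG56 promoter only with Renilla not read in this screen; 0% = Sendai virus plus DMSO and 100% = medium plus DMSO without virus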). Conditions: HEK293 RL24 IRF3 luciferase reporter, at 10 µM, stronger effect = higher value. On the technique in general: Reporter assays use an easily measured gene product as a stand-in for the process of interest.

Test [8] in a line: TLR3 IRF3 reporter activation blockers – cell-based, poly I:C stimulus, luciferase, 10K MLSCN set, primary screen (AID 602277;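 active means inhibition of the reporter signal at or above 50%; inactive means inhibition below 50%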). To be noted: HEK293-TLR3 RL24 IRF3 luciferase reporter, at 10 µM, stronger effect = higher value.

Activity calls are given as the source filed them.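 How the source made its calls, unless noted: active means NADPH fluorescence slope more negative than the mean of all samples by about 3 SD, 99.7% confidence; inactive means the rest.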

Take `CC(C)CC1NC(=O)N(CC(=O)N2CCN(S(=O)(=O)c3ccc(Cl)cc3)CC2)C1=O` (centres undefined): the cell count in test [1] is 716. For the same compound, the inhibition (as a rule, the drop in the measured response relative to a control, in per cent) in test [1] was 4% (inactive); in test [3] it was -35.6% (inactive); in test [7], 15.2% (inactive); in test [8], -5.28% (inactive). Further, the inhibition of aggregation in test [2] is 11.8% (inactive). The nuclei count in test [2] was determined as 93%; in test [3], 76.3%. The fluorescence slope in test [4] was -0.416 (inactive). The NADPH fluorescence slope in test [5] is 4.2e-06 (inactive). Also, in test [6], the slope is 0.00417 (inactive).

For the compound `CC1(C)CC(=O)C(CC2=C(O)CC(C)(C)CC2=O)=C(O)C1`, the cell count in test [1] was 628. The inhibition in test [1] is -6.7% (inactive); in test [3] it was -24.2% (inactive); in test [7] it was 7.41% (inactive); in test [8], 23.2% (inactive). In addition, the inhibition of aggregation in test [2] is 15.8% (inactive). In addition, the nuclei count in test [2] worked out at 90.9%; in test [3] it was 112%. In test [4], the fluorescence slope is -0.386 (inactive). The NADPH fluorescence slope in test [5] was -1.3e-05 (inactive). In addition, the slope in test [6] is 0.00397 (inactive).

With `Cc1ccc2c(c1)N(CC(=O)N1CCCCC1c1cccnc1)C(=O)CO2` (centres undefined), the cell count in test [1] turned out to be 442. Further, the inhibition is 2.2% (inactive) in test [1], -48.3% (inactive) in test [3], -2.12% (inactive) in test [7] and 17.4% (inactive) in test [8]. Also, the inhibition of aggregation in test [2] is 4.1% (inactive). Also, the nuclei count in test [2] and in test [3] was 104% each time. Also, the fluorescence slope in test [4] is -0.345 (inactive). Besides, the NADPH fluorescence slope in test [5] was -6.9e-05 (inactive). Also, the slope in test [6] is 0.0057 (inactive).

In the case of `COc1ccc(CN(Cc2cc3cc4c(cc3[nH]c2=O)OCO4)C(=O)NC2CCCCC2)cc1`, the cell count in test [1] is 337. Also, the inhibition was 7.6% (inactive) in test [1], -75.9% (inactive) in test [3], 5.31% (inactive) in test [7] and -1.61% (inactive) in test [8]. For the same compound, in test [2], the inhibition of aggregation was 38.7% (inactive). The results for the nuclei count in test [2] and in test [3] were 73.1% and 99.3%, respectively. Moreover, the fluorescence slope in test [4] is -0.368 (inactive). For the same compound, in test [5], the NADPH fluorescence slope is -5.1e-05 (inactive). Also, the slope in test [6] was 0.0053 (inactive).

For the compound `CCn1c(SCC(=O)N2CCOCC2)nc2c(c1=O)SC(C)C2` (centres undefined), the cell count in test [1] turned out to be 298. Also, the inhibition is 9.4% (inactive) in test [1], 20% (inactive) in test [3], -5.39% (inactive) in test [7] and 4.93% (inactive) in test [8]. Also, the inhibition of aggregation in test [2] was 21.4% (inactive). For the same compound, the nuclei count came out at 89.2% in test [2] and 93.4% in test [3]. Also, the fluorescence slope in test [4] is -0.542 (inactive). Further, the NADPH fluorescence slope in test [5] was -3.5e-06 (inactive). In addition, in test [6], the slope was 0.00531 (inactive).

Turning to `CCC(=O)N1CCc2cc(S(=O)(=O)CCC(=O)Nc3ccc(F)c(F)c3)ccc21`, the cell count in test [1] came to 571. In addition, the inhibition in test [1] is 5.2% (inactive); in test [3], -68.8% (inactive); in test [7], -11.6% (inactive); in test [8] it was -3.44% (inactive). For the same compound, in test [2], the inhibition of aggregation was 6.1% (inactive). The nuclei count was found to be 96% in test [2] and 111% in test [3]. Besides, the fluorescence slope in test [4] is -0.423 (inactive). Further, in test [5], the NADPH fluorescence slope was -1.2e-05 (inactive). In addition, the slope in test [6] was 0.00293 (inactive).

As to `CC1CC(C)CN(CCCNC(=O)c2ccc3c(c2)NC(=O)C(N2CCCCC2)S3)C1` (centres undefined), in test [1], the cell count was 395. Besides, the inhibition in test [1] is -7.7% (inactive); in test [3], -14.9% (inactive); in test [7], -18.6% (inactive); in test [8] it was -14.5% (inactive). In test [2], the inhibition of aggregation is -6.5% (inactive). In addition, the nuclei count came out at 101% in test [2] and 113% in test [3]. Further, the fluorescence slope in test [4] is -0.317 (inactive). The NADPH fluorescence slope in test [5] is 6.4e-06 (inactive). Besides, the slope in test [6] is 0.00531 (inactive).

Consider `Cc1ccc2c(c1)C(O)(CC(=O)c1ccc3c(c1)OCO3)C(=O)N2` (centres undefined), for which the cell count in test [1] was 671. The inhibition was 9.5% (inactive) in test [1], 16.8% (inactive) in test [3], 0.102% (inactive) in test [7] and 23% (inactive) in test [8]. In addition, the inhibition of aggregation in test [2] was -46.3% (inactive). For the same compound, the figures for the nuclei count in test [2] and in test [3] were 93.9% and 93.3%, respectively. Further, in test [4], the fluorescence slope was -0.511 (inactive). The NADPH fluorescence slope in test [5] is -5e-05 (inactive). Further, in test [6], the slope was 0.00523 (inactive).

For `CCc1c(C)n([O-])c2c([n+]1=O)CCC2`, the cell count in test [1] turned out to be 369. Further, the inhibition is 2.8% (inactive) in test [1], 3.1% (inactive) in test [3], -11.4% (inactive) in test [7] and 7.02% (inactive) in test [8]. The inhibition of aggregation in test [2] is -1.6% (inactive). Besides, the figures for the nuclei count in test [2] and in test [3] were 106% and 111%, respectively. Moreover, the fluorescence slope in test [4] was -0.51 (inactive). Further, the NADPH fluorescence slope in test [5] was -1.5e-05 (inactive). Moreover, the slope in test [6] is 0.00618 (inactive).

With `O=C(CCC1COc2ccccc2O1)NCC1COc2ccccc2O1` (centres undefined), the cell count in test [1] is 568. In addition, the inhibition was 2.4% (inactive) in test [1], -72.2% (inactive) in test [3], 13.4% (inactive) in test [7] and 19.2% (inactive) in test [8]. For the same compound, the inhibition of aggregation in test [2] is -5.5% (inactive). In addition, the nuclei count stood at 117% in test [2] and 85.5% in test [3]. For the same compound, the fluorescence slope in test [4] is -0.499 (inactive). Moreover, the NADPH fluorescence slope in test [5] is -2.5e-05 (inactive). Moreover, in test [6], the slope was 0.0058 (inactive).

For `Cc1ccc(C)c(NS(=O)(=O)c2ccc(NC(=O)c3ccco3)cc2)c1`, in test [1], the cell count was found to be 476. For the same compound, the inhibition in test [1] was 13.3% (inactive); in test [3], -15.1% (inactive); in test [7], 0.316% (inactive); in test [8], 11.1% (inactive). For the same compound, the inhibition of aggregation in test [2] is 4.7% (inactive). For the same compound, the nuclei count came to 111% in test [2] and 109% in test [3]. Also, in test [4], the fluorescence slope was -0.335 (inactive). Also, the NADPH fluorescence slope in test [5] was -3.2e-05 (inactive). Further, in test [6], the slope was 0.00608 (inactive).

Take `Cc1ccc2cc(CCNC(=O)C(C)C)c(=O)[nH]c2c1C`: the cell count in test [1] is 640. Moreover, the inhibition in test [1] was 1.9% (inactive); in test [3], -60.4% (inactive); in test [7] it was -6.46% (inactive); in test [8] it was -5.17% (inactive). Besides, the inhibition of aggregation in test [2] was 8.6% (inactive). Also, the nuclei count in test [2] stood at 57.4%; in test [3] it was 125%. The fluorescence slope in test [4] is -0.57 (inactive). Also, the NADPH fluorescence slope in test [5] was -2.3e-05 (inactive). In addition, in test [6], the slope is 0.00565 (inactive).

In the case of `O=C(CN1C(=O)CSC1=O)N1CCc2ccccc2C1`, the cell count in test [1] is 324. The inhibition in test [1] was 4.8% (inactive); in test [3] it was 0.8% (inactive); in test [7], 6.34% (inactive); in test [8], 31% (inactive). In addition, the inhibition of aggregation in test [2] was 14% (inactive). Besides, the nuclei count worked out at 101% in test [2] and 107% in test [3]. The fluorescence slope in test [4] is -0.423 (inactive). Besides, in test [5], the NADPH fluorescence slope was -5.1e-05 (inactive). Further, the slope in test [6] was 0.00367 (inactive).

Take `O=C(CSc1nnc(-c2c[nH]c3ccccc23)o1)N(Cc1ccccc1)c1ccc(F)cc1`: in test [1], the cell count amounted to 295. Further, the inhibition is -6.1% (inactive) in test [1], -20.3% (inactive) in test [3], -15.4% (inactive) in test [7] and -35.1% (inactive) in test [8]. For the same compound, the inhibition of aggregation in test [2] was 1% (inactive). In addition, the values for the nuclei count in test [2] and in test [3] were 95.3% and 119%, respectively. The fluorescence slope in test [4] is -0.6 (inactive). The NADPH fluorescence slope in test [5] was -2.1e-05 (inactive). Further, the slope in test [6] is 0.00713 (inactive).

(Values after PubChem BioAssay.)
